Measured values: the OligoGym collection

Target: TMEM109
Assay: pooled miR-30 sensor sort-seq; sequence = guide strand
Settings: shRNA
Further: reference of the scale not given here.

Q: For TCTGGGTCAAGACATCAACTGG, which sensor-assay potency score (higher = more potent) is on record?
A: Its sensor-assay potency score (higher = more potent) is -1.37.

Q: With TGGGTCAAGACATCAACTGGGG as the sequence, how does the sensor-assay potency score (higher = more potent) read?
A: The sensor-assay potency score (higher = more potent) was -0.224.

Q: With TATTCTTCACATCATGTGCCAA as the sequence, how does the sensor-assay potency score (higher = more potent) read?
A: Its sensor-assay potency score (higher = more potent) is -0.456.

Q: Which sensor-assay potency score (higher = more potent) does the source give for TTCCACATCAAACCTGAACAGT here?
A: The sensor-assay potency score (higher = more potent) was -0.603.

Q: For TTGAACACATGCTTTCCCCATG, which sensor-assay potency score (higher = more potent) is on record?
A: The sensor-assay potency score (higher = more potent) was -0.916.

Q: TCCCTCGCACAGATCGACCTAT was tested. Which sensor-assay potency score (higher = more potent) did it give?
A: Its sensor-assay potency score (higher = more potent) is -0.902.

Q: TGTGATTCCACATCAAACCTGA was tested. Which sensor-assay potency score (higher = more potent) did it give?
A: The sensor-assay potency score (higher = more potent) was 0.855.

Q: How did the sensor-assay potency score (higher = more potent) turn out when TTTCTCTGTTTCTCTTGGCTAG was run?
A: Its sensor-assay potency score (higher = more potent) is -0.388.

Q: TTTGGTATGACACTGGCGGTGT was tested. Which sensor-assay potency score (higher = more potent) did it give?
A: Its sensor-assay potency score (higher = more potent) is 0.696.

Q: For TTTGAACACATGCTTTCCCCAT, which sensor-assay potency score (higher = more potent) is on record?
A: The sensor-assay potency score (higher = more potent) was -0.568.

Q: For TCGCACAGATCGACCTATCTGG, which sensor-assay potency score (higher = more potent) is on record?
A: Its sensor-assay potency score (higher = more potent) is -0.204.

Q: How did the sensor-assay potency score (higher = more potent) turn out when TTTAAAACCAACCAAGCACTGA was run?
A: The sensor-assay potency score (higher = more potent) was -0.265.

Target: TMEM110
Assay: as above
Settings: shRNA

Q: For TTAGCTTTCGTCTTCCCCTTTC, which sensor-assay potency score (higher = more potent) is on record?
A: The sensor-assay potency score (higher = more potent) was -0.779.

Q: Which sensor-assay potency score (higher = more potent) does the source give for TAAGTCACAGTAGTCTGGGGGC here?
A: Its sensor-assay potency score (higher = more potent) is 0.0391.

Q: TTTTTAAGTCACAGTAGTCTGG was tested. Which sensor-assay potency score (higher = more potent) did it give?
A: Its sensor-assay potency score (higher = more potent) is -0.583.

Q: With TTTTAAGTCACAGTAGTCTGGG as the sequence, how does the sensor-assay potency score (higher = more potent) read?
A: The sensor-assay potency score (higher = more potent) was 0.293.

Q: With TTCTTCTAGCTTAGCTTTCGTC as the sequence, how does the sensor-assay potency score (higher = more potent) read?
A: Its sensor-assay potency score (higher = more potent) is -0.864.

Q: With TTCAGTGAGATCTGCTAGGTAT as the sequence, how does the sensor-assay potency score (higher = more potent) read?
A: Its sensor-assay potency score (higher = more potent) is 0.113.

Q: TTGGAAGTGTCTAAAAACCATA was tested. Which sensor-assay potency score (higher = more potent) did it give?
A: Its sensor-assay potency score (higher = more potent) is -1.5.

Q: For TTGTAGTGCAACTGAATGGGGA, which sensor-assay potency score (higher = more potent) is on record?
A: Its sensor-assay potency score (higher = more potent) is -0.276.

Q: TTTGTAGTGCAACTGAATGGGG was tested. Which sensor-assay potency score (higher = more potent) did it give?
A: The sensor-assay potency score (higher = more potent) was -0.728.

Q: For TTAAGTCACAGTAGTCTGGGGG, which sensor-assay potency score (higher = more potent) is on record?
A: Its sensor-assay potency score (higher = more potent) is -0.231.

Q: With TTCTAGCTTAGCTTTCGTCTTC as the sequence, how does the sensor-assay potency score (higher = more potent) read?
A: The sensor-assay potency score (higher = more potent) was -0.0536.

Q: For TTTAAGTCACAGTAGTCTGGGG, which sensor-assay potency score (higher = more potent) is on record?
A: The sensor-assay potency score (higher = more potent) was 0.109.

Target: TMEM117
Assay: as above
Settings: shRNA

Q: Which sensor-assay potency score (higher = more potent) does the source give for TTAGTGTGATTGGACCTCCATT here?
A: The sensor-assay potency score (higher = more potent) was -1.69.

Q: TATCAGTGACCATCCAAGCTGT was tested. Which sensor-assay potency score (higher = more potent) did it give?
A: The sensor-assay potency score (higher = more potent) was -0.461.

Q: How did the sensor-assay potency score (higher = more potent) turn out when TTGAAGTCAGACCTGATGCAAA was run?
A: The sensor-assay potency score (higher = more potent) was -0.838.

Q: How did the sensor-assay potency score (higher = more potent) turn out when TACATCAACATCTCCCATGAAA was run?
A: Its sensor-assay potency score (higher = more potent) is -1.02.

Q: TTTCACTGTATATATCTTCTGC was tested. Which sensor-assay potency score (higher = more potent) did it give?
A: Its sensor-assay potency score (higher = more potent) is -0.0324.

Q: How did the sensor-assay potency score (higher = more potent) turn out when ATTTACATCAACATCTCCCATG was run?
A: Its sensor-assay potency score (higher = more potent) is -0.907.

Q: TATTACTGAATTTTGCATCTGT was tested. Which sensor-assay potency score (higher = more potent) did it give?
A: Its sensor-assay potency score (higher = more potent) is 1.08.

Q: With TTGTCTTGATTCTCCATGCGTG as the sequence, how does the sensor-assay potency score (higher = more potent) read?
A: Its sensor-assay potency score (higher = more potent) is -0.601.

Q: For TTAATCGGAGCAACTGACCAAA, which sensor-assay potency score (higher = more potent) is on record?
A: Its sensor-assay potency score (higher = more potent) is -0.0675.

Q: TAGTAGATTCGTTCAACTGTGA was tested. Which sensor-assay potency score (higher = more potent) did it give?
A: The sensor-assay potency score (higher = more potent) was 0.105.

Q: With TTTGTCTTGATTCTCCATGCGT as the sequence, how does the sensor-assay potency score (higher = more potent) read?
A: Its sensor-assay potency score (higher = more potent) is -0.0154.

Q: For TTGAACATCAGATACATGGGTC, which sensor-assay potency score (higher = more potent) is on record?
A: Its sensor-assay potency score (higher = more potent) is 0.48.

Target: TMEM130
Assay: as above
Settings: shRNA

Q: Which sensor-assay potency score (higher = more potent) does the source give for TATTGTCTCAGCCACAGCCCAG here?
A: The sensor-assay potency score (higher = more potent) was -1.4.

Q: Which sensor-assay potency score (higher = more potent) does the source give for TATGTGTACAACCTTTAGTTAT here?
A: Its sensor-assay potency score (higher = more potent) is -1.54.

Q: TAGAGAAACAAGGCGGTCTTGA was tested. Which sensor-assay potency score (higher = more potent) did it give?
A: The sensor-assay potency score (higher = more potent) was 0.529.
